An excerpt weighted towards active compounds, which were near 3.1% of everything screened.
EWS-Fli block = EWS/Fli-driven NR0B1 reporter inhibitors, primary screen, A673 cells, NR0B1 luciferase, luminescence, MLPCN library; viability-normalised; hit rate 0.67% among 350,000; inhibition, % at 12.6 µM; AID 651661, 2012;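 active = mean inhibition of at least 50% after viability correction, with every replicate also passing that limit; inconclusive = mean reaches 50% but only one of two replicates passes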;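 note: firefly luciferase signal divided by Alamar Blue viability fluorescence both relative to DMSO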
INS-1E GSIS act = GLuc luminescence reporter in INS-1E cells, primary screen for activators of glucose-dependent secretion of insulin; hit rate 0.61% among 370,000; AID 743287, 2014; activation, % at 16.6 µM; INS-1E GLuc reporter insulin secretion, 2-3 h;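 active = lowest replicate activation of at least 40%, so every replicate reaches that level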;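 note: 0% = median of neutral control wells and 100% = median of IBMX positive control wells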
C2C12 statin = suppressors of statin myotoxicity in C2C12 myotubes, primary screen, cell-based, single point, plate reader. C2C12 myotubes + simvastatin, ATP luminescence, 48 h; scaled: DMSO 0, geranylgeraniol control 100. rescue of ATP level, % at 7.49 µM. hit rate 0.78% among 330,000;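 active = mean ATP rescue above about 67%, or every replicate alone reaching that limit, limit read from the data, passing the limit was not always enough; inconclusive = no clear call, values can overlap the other calls; inactive = mean under the limit and some replicate under it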;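 note: myotubes were challenged with 10 µM simvastatin during compound exposure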
miR122 inh = miR-122 Renilla sensor signal increase in Huh7, primary screen, miR-122 inhibitor project, cell-based, single point, plate reader. hit rate 0.3% among 340,000. activation (reporter increase), % at 12.5 µM. Huh7 miR-122 Renilla luciferase sensor, 48 h; neutral wells = 0, positive control = 100;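 active = mean replicate activation score at least 90 and every replicate individually at or above 90; inconclusive = only one of the two criteria met; inactive = neither criterion met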;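 note: higher luciferase means less miR-122 activity so hits act as miR-122 inhibitors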
HIV Env fusion = inhibitors of HIV-1 Env-driven cell-cell fusion, primary screen, HeLa-JRFL effector, CEM21 target cells, luciferase | inhibition, % at 12.3 µM | hit rate 1.1% among 360,000;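 active = mean replicate inhibition score of at least 50 and every replicate individually at or above 50; inconclusive = only one of the two criteria met; inactive = mean below 50 and not all replicates reaching 50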;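 note: 0% = plate neutral controls and 100% = maraviroc near 300 nM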
PAX8 reporter = inhibitors of PAX8-driven TPO luciferase reporter, primary screen, RMG-I cells, single concentration; SteadyGlo, 24 h; inhibition, % at 12.6 µM; hit rate 1.2% among 360,000;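 active = mean replicate inhibition at least 60% with every replicate also reaching 60%; inconclusive = only one of the two criteria is met; inactive = mean below 60% and not all replicates reaching 60%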;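 note: luciferase light reporting Pax8 driven TPO promoter activity; plate controls were median of neutral control wells for no effect and mitoxantrone controls for full effect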
Numbers without * were called inactive; u = inconclusive; x = no result shown; [ ] = another dose, or the depositor's remark.

SMILES	EWS-Fli block	INS-1E GSIS act	C2C12 statin	miR122 inh	HIV Env fusion	PAX8 reporter
COc1ccc2c(c1)OC[C@H]1[C@H]2N2C(=O)c3cc(OC)c(OC)cc3NC(=O)[C@@]2(C)[C@H]1c1ccccc1	-7.5	-13.6	10.7	-18.0	-31.2	-24.0
C[C@@H]1CCCCO[C@H](CN(C)S(C)(=O)=O)[C@@H](C)CN([C@H](C)CO)C(=O)c2cc(NC(=O)CCC(F)(F)F)ccc2O1	6.2	1.1	0.4	13.4[16.7 µM]	-2.9[16.7 µM]	-0.1
O=C(O)c1c2c(nc3ccc(S(=O)(=O)N4CCC(C(=O)NCc5ccccc5Cl)CC4)cc13)CCCC2	1.6	-7.3	76.9*	3.3	-11.8	-1.7
N#Cc1sc2nc(C3CC3)cc(-c3ccccc3)c2c1N	1.3	48.7*	x	-3.2	-20.8	-14.5
COc1cccc(S(=O)(=O)N(C)C[C@@H]2Oc3cc(C#CCN(C)C)ccc3S(=O)(=O)N([C@@H](C)CO)C[C@H]2C)c1	7.2	3.1	-111.8	-10.2[16.7 µM]	-7.1[16.7 µM]	x
COc1ccc(NC(=O)c2ccc(OCC3CCCO3)cc2)cc1Cl (configuration not stated)	-59.2	17.0	-35.8	-12.1	-39.5	-132.9
Fc1ccc(CNc2ccccn2)cc1	-14.9	x	-4.9	-1.0	1.8	-25.7
O=C(Nc1ccc(C(F)(F)F)cc1)Nc1ccc2c(c1)[C@H]1C[C@@H](CC(=O)N3CCc4ccccc4C3)O[C@@H](CO)[C@H]1O2	-7.2	1.7	-6.2	-2.2[16.7 µM]	u	97.3*
C=CCNc1cc(C)oc(=O)c1C(=O)CCC	x	70.9*	6.5	-3.2	11.3	x
O=[N+]([O-])c1ccc(S(=O)Cc2ccccc2)c([N+](=O)[O-])c1 (configuration not stated)	36.1	117.2*	x	x	-165.2	121.1*
COc1ccc(CN(C)C[C@@H]2Oc3ccc(NC(=O)CCN4CCOCC4)cc3CC(=O)N([C@@H](C)CO)C[C@H]2C)cc1	5.0	13.2	-17.3	-2.6[16.7 µM]	x	5.5
CCCC(=O)N1CCC2(CC1)CN(C(=O)CC)[C@@H](CO)c1c2c2ccc(OC)cc2n1C	-3.4	5.3	x	x	x	x
O=C(CSc1c(Cl)cccc1Cl)NC1CCCc2ccccc21 (configuration not stated)	2.1	40.8*	x	13.6	-3.0	9.1
CCc1cc2c(NCc3ccco3)ncnc2s1	x	x	-1.1	-5.8	79.6*	x
O=C(C[C@@H]1C[C@H]2c3cc(NC(=O)NC4CCCCC4)ccc3O[C@H]2[C@@H](CO)O1)NC1CCCC1	x	4.8	x	x	x	x
O=C(NCCCc1nc2ccccc2[nH]1)c1cccs1	-0.2	-24.6	7.0	0.3	0.1	-6.0
CC(C)NC(=O)Nc1ccc2c(c1)C(=O)N([C@H](C)CO)C[C@@H](C)[C@@H](CN(C)C(=O)Nc1ccccc1)OCCCC[C@@H](C)O2	x	-13.4	x	-3.3[16.7 µM]	u	9.8
COC(=O)c1cnn2c(C(F)(F)F)cc(-c3ccccc3)nc12	x	x	-2.0	0.5	x	x
CCN(CC)C(=O)CNC(=O)c1nn(-c2ccc(OC)c(Cl)c2)c(=O)c2ccccc12	5.5	-11.6	-20.6	-9.1	-1.0	-6.6
Cc1ccc(-c2nc3c(=O)n(C)c4ccccc4c3o2)cc1	x	79.2*	6.1	1.4	-55.3	x
COCC(=O)N1CC2(C1)CN(Cc1cc(F)ccc1F)[C@@H](CO)c1c2c2ccc(OC)cc2n1C	-0.7	-5.5	x	x	x	x
O=C(c1cc(-c2ccc(Cl)cc2Cl)on1)N1CCCCCC1	-4.5	11.7	-33.6	0.4	-88.3	-160.4
Cc1ccc(O)c(CNc2cccc3cccnc23)c1	-16.6	3.2	x	x	-4.2	20.9
C[C@@H]1CCCCO[C@@H](CN(C)C(=O)CCCN(C)C)[C@@H](C)CN([C@@H](C)CO)C(=O)c2cc(NC(=O)c3ccccc3)ccc2O1	-3.9	6.4	19.3	6.3[16.7 µM]	11.5[16.7 µM]	-5.7
CCOC(=O)C(Cc1ccccc1)C(=O)Nc1nccs1 (configuration not stated)	x	x	99.1*	-4.9	x	x
SMILES	EWS-Fli block	INS-1E GSIS act	C2C12 statin	miR122 inh	HIV Env fusion	PAX8 reporter
O=C(Nc1ccc2c(c1)[C@@H]1C[C@@H](CC(=O)N3CCc4ccccc4C3)O[C@@H](CO)[C@@H]1O2)Nc1ccccc1F	2.5	-9.4	-7.7	-3.2[16.7 µM]	-13.2[16.7 µM]	64.3*
CO[C@@H]1CN(C)C(=O)c2cc(NC(=O)C3CC3)ccc2OC[C@@H](C)N(C(=O)c2cnccn2)C[C@H]1C	7.5	8.5	-2.2	x	x	2.0
Cc1ccc(-c2nnc(Nc3ccccc3)c3ccccc23)cc1S(=O)(=O)NCC1CCCO1 (configuration not stated)	x	x	-13.2	126.8*	-57.1	x
Cc1cccc(Nc2nc(N)c(C#N)c(CC#N)c2C#N)c1	x	84.0*	x	-3.7	-51.9	-3.6
Cc1ccc(S(=O)(=O)N(C)C[C@H]2OCc3cnnn3CCCC(=O)N([C@H](C)CO)C[C@@H]2C)cc1	-17.2	4.0	9.2	-8.3[16.7 µM]	x	6.2
Oc1ccccc1C1SC(c2ccccc2O)SC(c2ccccc2O)S1 (configuration not stated)	18.0	152.9*	8.1	-0.5	-0.7	x
COc1ccc(S(=O)(=O)N(C)C[C@H]2Oc3cc(C#CC4CCCC4)ccc3S(=O)(=O)N([C@@H](C)CO)C[C@@H]2C)cc1	6.8	2.5	-73.7	26.6[16.7 µM]	8.7[16.7 µM]	89.7*
COc1cc(NC(=O)c2cccs2)c(C(=O)OCC(=O)NCc2ccco2)cc1OC	x	x	105.5*	-2.6	x	x
CCc1ccc(OCC(=O)NNC(=O)C2CCC2)cc1	-4.3	8.3	12.0	-6.0	63.8*	-4.4
COc1ccc(CCC(C)NCc2ccc(Cl)c(Cl)c2)cc1 (configuration not stated)	14.1	0.3	11.7	-2.7	81.1*	8.6
COc1ccc(N2CC(O)=C(c3nc(-c4ccc(Cl)cc4)cs3)C2=N)cc1	5.3	-10.7	x	x	6.0	7.5
CCC(C(=O)N(C(C)C)C(C)C)c1ccccc1 (configuration not stated)	-13.1	x	130.4*	-1.2	-1.3	7.3
Cc1nc(NC(=O)CSc2ccc(-c3nc4ccccc4[nH]3)cn2)sc1C	x	50.9*	x	x	x	x
CSc1nc(-c2ccc(Cl)cc2)c(C#N)c(=O)[nH]1	-6.2	-0.2	x	x	59.3*	-3.3

High-throughput results from PubChem.
